Test results as given in PubChem BioAssay (EPA / NIEHS).
“And” between values parts separate entries of the source, which are not always exact repeats. Equal entries are not always repeated. Results filed as inconclusive are left out. Where a structure was tested more than once in an assay, its records may differ in their call. The source made the active and inactive calls. How the source made its calls: active means hit-call score of the fitted dose curve at least 0.9, where 1 is the maximum; inconclusive means response in the unintended direction; inactive means score below 0.9. Peptide text beside a SMILES is read from it.

How the values were obtained:
[1] = molecular target: Cellular tumor antigen p53 (Homo sapiens) (UniProt P04637); experiment: TOX21_p53_BLA_p2_ratio: Tox21 HCT-116 p53 Agonism Beta-lactamase Assay, Ratio, Phase 2 (AID 2283592)
Summary of the method: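 An inducible beta-lactamase reporter in HCT116 cells signals p53 pathway activation. After 16 h chemical exposure at 37C, cells load CCF4-AM substrate for 2 h at room temperature; activity is the cleaved/uncleaved emission ratio relative to DMSO.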

[2] = TOX21_p53_BLA_p3_viability: Viability Assessment in the Tox21 HCT-116 p53 Agonism Beta-lactamase Assay, Phase 3 (AID 2283593);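 further: cells exposed to compound for 16 h before reading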
Summary of the method: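 Cellular ATP was quantified by CellTiter-Glo luminescence, read after 30 min at room temperature. Beforehand, HCT116 cells (4000/well) received compound 5 h post-seeding, 217-fold diluted from DMSO, then incubated 16 h at 37C.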

[3] = molecular target: Cellular tumor antigen p53 (Homo sapiens) (UniProt P04637); experiment: TOX21_p53_BLA_p3_ratio: Tox21 HCT-116 p53 Agonism Beta-lactamase Assay, Ratio, Phase 3 (AID 2283596)
Summary of the method: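 HCT116 p53-bla cells (4000/well) given compound in DMSO (217-fold dilution) after 5 h, incubated 16 h at 37C. CCF4-AM substrate 2 h at room temperature; 460/530 nm emission ratio, gain fitted against DMSO.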

[4] = TOX21_p53_BLA_p4_viability: Viability Assessment in the Tox21 HCT-116 p53 Agonism Beta-lactamase Assay, Phase 4 (AID 2283597);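 further: hits lower the luminescence signal meaning cytotoxicity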
Summary of the method: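 Compound exposure of HCT116 cells lasts 16 h at 37C, 5% CO2, with DMSO stocks diluted 217-fold. Cellular ATP is then quantified by CellTiter-Glo luminescence after 30 min at room temperature.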

[5] = molecular target: Cellular tumor antigen p53 (Homo sapiens) (UniProt P04637); experiment: TOX21_p53_BLA_p5_ratio: Tox21 HCT-116 p53 Agonism Beta-lactamase Assay, Ratio, Phase 5 (AID 2283599)
Summary of the method: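 Beta-lactamase reporter ratio (blue 460 nm over green 530 nm, 405 nm excitation) after 2 h CCF4-AM loading, in HCT-116 cells exposed 16 h at 37 C to compounds pinned at 217-fold dilution. Increases relative to DMSO baseline scored.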

[6] = TOX21_p53_BLA_p5_viability: Viability Assessment in the Tox21 HCT-116 p53 Agonism Beta-lactamase Assay, Phase 5 (AID 2283600)
Summary of the method: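 Counter-readout for cytotoxicity: ATP-dependent luminescence from CellTiter-Glo, read in the beta-lactamase wells after 30 min at RT, following a 16 h compound exposure at 37C.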

[7] = molecular target: Cellular tumor antigen p53 (Homo sapiens) (UniProt P04637); experiment: TOX21_p53_BLA_p4_ratio: Tox21 HCT-116 p53 Agonism Beta-lactamase Assay, Ratio, Phase 4 (AID 2283601)
Summary of the method: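 Signal is the blue/green (460nm/530nm) ratio of cleaved versus uncleaved CCF4-AM substrate, read after 2 h substrate loading. Cells were HCT116 carrying the p53-responsive beta-lactamase reporter, dosed 16 h at 37C, 5% CO2; CellTiter-Glo measured in parallel.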

Measured: AC50

Chain of Cellular tumor antigen p53 (Homo sapiens) (P04637 whole entry, looked up): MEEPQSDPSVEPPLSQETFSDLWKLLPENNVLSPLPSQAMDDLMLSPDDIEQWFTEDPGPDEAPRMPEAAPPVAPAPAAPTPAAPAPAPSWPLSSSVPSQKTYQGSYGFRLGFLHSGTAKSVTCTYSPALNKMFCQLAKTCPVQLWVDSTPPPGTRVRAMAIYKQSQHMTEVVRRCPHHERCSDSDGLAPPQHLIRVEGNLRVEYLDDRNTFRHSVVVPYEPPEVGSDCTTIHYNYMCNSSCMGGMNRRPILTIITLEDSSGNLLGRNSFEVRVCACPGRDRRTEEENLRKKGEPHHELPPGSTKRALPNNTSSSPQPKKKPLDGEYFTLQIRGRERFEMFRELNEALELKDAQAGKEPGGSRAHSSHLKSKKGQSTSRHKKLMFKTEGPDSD

COC(=O)[C@H](Cc1ccccc1)NC(=O)[C@@H](N)CC(=O)O (H-Asp-Phe-OMe)
inactive: all assays above

O=S(=O)(O)c1ccc(N=Nc2c(O)ccc3ccccc23)cc1
active: [4] 44 µM
inactive: all other assays above

C=C(C)C(=O)OCC(O)COc1ccc(C(C)(C)c2ccc(OCC(O)COC(=O)C(=C)C)cc2)cc1 (centres undefined)
active: [3] 86.7 µM | [4] 46.1 µM
inactive: all other assays above

CN(C)Cc1cc(CN(C)C)c(O)c(CN(C)C)c1
inactive: all assays above

CC(=O)c1ccc(S(=O)(=O)NC(=O)NC2CCCCC2)cc1
inactive: all assays above

CC(C)c1ccc(O)c(C(C)C)c1
active: [4] 44.7 µM | [7] 81 µM
inactive: all other assays above

C=C[C@@]1(C)CC(=O)[C@]2(O)[C@@]3(C)[C@@H](O)CCC(C)(C)[C@@H]3[C@H](O)[C@H](OC(C)=O)[C@@]2(C)O1
inactive: [1] | [2] | [3] | [4] | [5] | [6] | [7]
active: [4] 27.1 µM

C[Si](C)(C)N[Si](C)(C)C
inactive: all assays above

CCCCC/C=C\C/C=C\CCCCCCCC(=O)O
inactive: [1] | [2] | [3] | [4] | [5] | [6] | [7]
active: [1] 72.9 µM | [2] 47.2 µM | [3] 72 µM | [5] 86.3 µM | [6] 80.5 µM

O=C(Cl)c1c(Cl)c(Cl)c(C(=O)Cl)c(Cl)c1Cl
inactive: all assays above

Cc1noc(NS(=O)(=O)c2ccc(N)cc2)c1C
inactive: all assays above

CCCCCCCOC(=O)c1ccc(O)cc1
active: [1] 58.9 µM and 86.4 µM | [2] 44.2 µM | [3] 74.5 µM | [4] 51.3 µM | [5] 74.3 µM | [7] 68.3 µM
inactive: [2] | [3] | [4] | [5] | [6] | [7]

CC(=O)OC1CCCCC1C(C)(C)C (centres undefined)
inactive: all assays above

CN(C)c1ccc2nc3ccc(=[N+](C)C)cc-3sc2c1
inactive: [2] | [3] | [4] | [5] | [6]
active: [1] 8.31 µM and 23 µM and 11.1 µM | [2] 23 µM | [3] 34.3 µM | [4] 10.8 µM | [5] 45.7 µM and 13 µM | [7] 41.2 µM and 14.4 µM and 28.4 µM

O=C(Nc1ccccc1)c1cc(Cl)ccc1O
active: [1] 3.55 µM | [3] 4.05 µM | [4] 12.6 µM | [5] 13.7 µM
inactive: [2] | [6] | [7]

CCCCNS(=O)(=O)c1ccccc1
inactive: all assays above

CCCCCOC(=O)CCCCC
inactive: [1] | [2] | [3] | [4]

O=C(OCc1ccccc1)c1ccc(O)cc1
inactive: all assays above

CC(CCC(=O)O)(c1ccc(O)cc1)c1ccc(O)cc1
inactive: all assays above

CCCCCCCCCCCCCC(=O)OC(C)C
inactive: all assays above

CCCCOCCOCCOC(C)=O
inactive: all assays above
